Growth data for seven molecules are collected here from PubChem BioAssay (NCI).

Common to all, as to experiment: NCI-60 one-dose screen, 48 h (100 = growth as untreated, 0 = no growth, -100 = all killed)
What all share (details): 10 µM unless noted

Experiment [1] deals with NCI-H23 lung.
The subject of experiment [2] is NCI-H226 lung.
The test system of experiment [3] is NCI-H322M lung.
Experiment [4] concerns HOP-62 NSCLC.
Experiment [5] relates to NCI-H460 lung.
The test system of experiment [6] is HOP-92 NSCLC.
In experiment [7] the test system is NCI-H522 lung.
Experiment [8] deals with A549/ATCC NSCLC.
In experiment [9] the test system is 786-0 renal.
In experiment [10] the test system is COLO 205 colon.
Experiment [11] has as its system DU-145 prostate.
The subject of experiment [12] is K-562 leukemia.
Experiment [13] relates to MALME-3M melanoma.
Experiment [14] has as its system MDA-MB-231 breast.
Experiment [15] relates to RXF 393 renal.
Experiment [16] has as its system SF-268 CNS.
Experiment [17] has as its system SF-295 CNS.
Experiment [18] has as its system SF-539 CNS.
The test system of experiment [19] is UACC-257 melanoma.
For experiment [20], the system named is M14 melanoma.

This is part of a sample that, as a whole, favours compounds with a hit. Of some 83,000 tested, about 20% had one in any assay.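 The test compound was applied at a single concentration to cells in 96-well plates for 48 hours, and percent growth was recorded.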 Values without a mark were called inactive. The source made the active and inactive calls. How the source made its calls: active means growth percent below 10; inactive means the rest.

Regarding `COc1ccc2c(c1)oc1c(C)c3c(c(C)c12)C(=O)N(CCOS(C)(=O)=O)C3=O`, the growth in [1] is 94.2%; in experiment [2], 106%; in [3] it was 96.7%; in experiment [4], 103%; in [5], 94%; in experiment [6], 113%. Besides, the growth is 87.7% in experiment [7]; 109% in experiment [8]; 95.2% in experiment [9]; 107% in experiment [10]; 106% in [11]; 96% in experiment [12]. Also, the growth in [13] was 90.1%; in [14], 90.7%; in experiment [15], 116%; in [16], 92.3%; in experiment [17], 103%; in experiment [18], 92.2%. The growth in experiment [19] is 125%; in experiment [20], 103%.

Regarding `Clc1ccc(Nc2ncc(Cc3cccc(Cl)c3Cl)s2)cc1`, the growth in [1] was 88.7%; in experiment [2] it was 102%; in [3], 110%; in experiment [4], 108%; in experiment [5] it was 97.6%; in [6] it was 89%. Further, the growth in experiment [7] is 80.2%; in [8], 86.7%; in [9], 95.2%; in [10], 104%; in experiment [11], 102%; in experiment [12], 86.8%. For the same molecule, the growth is 96.7% in experiment [13]; 99.6% in experiment [14]; 93.3% in experiment [15]; 98.3% in [16]; 100% in [17]; 94.7% in experiment [18]. Further, the growth in experiment [19] is 96.6%; in experiment [20] it was 103%.

Turning to `O=C(Nc1cccnc1Nc1ccccc1)c1cn(Cc2cccc(Oc3ccccc3)c2)nn1`, the growth is 68.3% in experiment [1]; 64.7% in experiment [2]; 71.8% in [3]; 78.6% in [4]; 42.6% in experiment [5]; 71.2% in experiment [6]. In addition, the growth in experiment [7] was 61.3%; in [8], 57.9%; in [9], 56.7%; in [10], 107%; in [11], 69.8%; in experiment [12], 33%. Further, the growth was 56.3% in [13]; 57.3% in [14]; 50.1% in experiment [15]; 53.6% in experiment [16]; 52.3% in [17]; 42% in [18]. For the same molecule, the growth in experiment [19] is 73%; in experiment [20], 27.5%.

As to `CCOC(=O)c1nnn(-c2no[n+]([O-])c2-c2ccc(OC)cc2)c1COc1cccc2cccnc12`, the growth in experiment [1] was 31.6%; in experiment [2], 8.91% (active); in experiment [3] it was 98.8%; in [4] it was 30.6%; in experiment [5], 8.47% (active); in [6], 17.6%. For the same molecule, the growth is -52.7% (active) in experiment [7]; 71.9% in experiment [8]; 25.8% in experiment [9]; -25% (active) in [10]; 11.8% in experiment [11]; 11.9% in experiment [12]. The growth is 68.6% in experiment [13]; 17% in [14]; 22.5% in experiment [15]; 21.8% in [16]; 33.4% in [17]; -3.16% (active) in experiment [18]. Besides, the growth in experiment [19] is 59.1%; in experiment [20], 12.4%.

Consider `Cn1c(C#N)ccc1-c1ccc(F)c(NC(=O)c2ccc(F)cc2)c1`, for which the growth in [1] is 80.6%; in experiment [2], 105%; in [3] it was 97.9%; in experiment [4], 75.8%; in [5], 80.2%; in experiment [6], 70.5%. Further, the growth in [7] is 76.2%; in experiment [8] it was 83.2%; in [9], 84.8%; in [10], 90.9%; in experiment [11], 94.3%; in experiment [12], 23.6%. Further, the growth in experiment [13] is 91.2%; in [14], 73.7%; in experiment [15], 85.3%; in experiment [16], 81.9%; in experiment [17], 68.8%; in [18], 73.8%. Besides, the growth is 107% in experiment [19] and 59.8% in [20].

As for `Nc1c(C(=O)Nc2cccc3ncccc23)sc2nc3c(cc12)CN(Cc1ccccc1)CC3`, the growth in experiment [1] is 67.7%; in [2], 77.2%; in [3] it was 83%; in [4], 73.1%; in [5], 84.3%; in [6], 74.1%. Further, the growth in [7] is 55.8%; in experiment [8], 90.3%; in experiment [9], 88.1%; in [10], 112%; in [11] it was 93.9%; in experiment [12] it was 34.8%. Moreover, the growth in experiment [13] was 76.2%; in [14], 75.3%; in [15], 80.8%; in experiment [16] it was 84.6%; in experiment [17], 67.5%; in experiment [18] it was 88.7%. Besides, the growth is 69.2% in [19] and 90.1% in [20].

For `COc1ccc(/C=C/C(c2cc(OC)c(OC)c(OC)c2)n2cncn2)cc1O` (stereo not given), the growth in experiment [1] is 41.5%; in experiment [2], 62.2%; in experiment [3] it was 54.7%; in [4], 22.5%; in experiment [5] it was 13.3%; in [6] it was 48%. Moreover, the growth in experiment [7] is 13%; in experiment [8], 40.1%; in experiment [9], 23.3%; in [10], 60.6%; in experiment [11], 21%; in experiment [12] it was 8.05% (active). For the same molecule, the growth was 54.4% in [13]; 45.5% in experiment [14]; -16.9% (active) in experiment [15]; 54.1% in experiment [16]; 1.43% (active) in [17]; -4.58% (active) in [18]. Besides, the values for the growth in [19] and in [20] were 55.6% and -12.3% (active), respectively.
